# Data reported in ChEMBL document CHEMBL1201862, “PubChem BioAssay data set” (2004).
# In all, about 1,200 compounds went through this assay and about 140 (12%) were called active. The rule behind the calls is not given here. Shown is part of a subset that was picked to be rich in actives.
# Test: restoration of mutant CFTR halide transport – FRT cells, YFP quenching, cherry-pick, dose response (AID 743402)
# Type: functional, cell-based
row,SMILES,AbsAC35
1,O=C(Nc1ccccc1)N1CCCCN2[C@@H](CO)[C@H](c3ccc(C#Cc4ccccc4)cc3)[C@@H]2C1,31.2 µM (active)
2,O=C1NC(=O)C(=Cc2c(Cl)cccc2Cl)C(=O)N1,29.4 µM (active)
